# Results as given in the supplement of paper PMC8728848.
# Many of the other results were omitted from the sample, so the strongest signals are more common in it than they were.
# B1: Si Bti9 1b-V5-his (Solanum lycopersicum) (protein)
# chain: MQCNRGCDLALASFYVWRGSNLTLISEMFSTSIADIVSYNNRDNIPNQDSVIAGTRINIPFRCDCLNDGEVLGHAFPYRVKSGDTYDLVARNYSDLTTAQWMMKFNSYPENNIPNTVNLSVVVNCSCGNSDVSKDFGLFVTYPVRAEDNLTSVASAANVSEDIIRRYNPAAVSILDIGQGIIYIPGRDRNGNFPPLPTSTDGLSGGAKKGGRADPAFLYKVVINSKLEGKPIPNPLLGLDSTRTGHHHHHH
# How the values were obtained:
# Experiment in all cases: glycan array binding signal (z-score within array); higher = stronger binding
# Settings in all cases: glycan notation: IUPAC condensed, linker removed
# [1] = target: Fuc(a1-2)Gal(b1-3)GalNAc
# Summary of the method: (§1)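 The binding signal is a Z-score computed within each array and averaged over linkers. Arrays of the same protein sequence at different concentrations or buffers were also averaged together. Data originate from 3228 arrays in the Consortium for Functional Glycomics database, kept only where the protein sequence was available.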
# [2] = target: Fuc(a1-2)[Gal(a1-3)]Gal(b1-4)[Fuc(a1-3)]Glc
# Summary of the method: as §1
# [3] = target: Fuc(a1-2)[GalNAc(a1-3)]Gal(b1-4)GlcNAc(b1-2)Man(a1-3)[Fuc(a1-2)[GalNAc(a1-3)]Gal(b1-4)GlcNAc(b1-2)Man(a1-6)]Man(b1-4)GlcNAc(b1-4)[Fuc(a1-6)]GlcNAc
# Summary of the method: as §1
# [4] = target: Fuc(a1-2)[GalNAc(a1-3)]Gal(b1-4)GlcNAc(b1-3)Gal(b1-4)GlcNAc(b1-3)Gal(b1-4)GlcNAc
# Summary of the method: as §1
# [5] = target: Fuc(a1-2)[GalNAc(a1-3)]Gal(b1-4)[Fuc(a1-3)]GlcNAc
# Summary of the method: as §1
# [6] = target: Gal(a1-3)Gal(b1-3)GlcNAc
# Summary of the method: as §1
# [7] = target: Gal(a1-3)Gal(b1-3)GlcNAc(b1-2)Man
# Summary of the method: as §1
# [8] = target: Gal(a1-3)Gal(b1-4)Glc
# Summary of the method: as §1
# [9] = target: Gal(a1-3)Gal(b1-4)GlcNAc(b1-2)Man
# Summary of the method: as §1
# [10] = target: Gal(a1-3)[Gal(a1-4)]Gal(b1-4)GlcNAc
# Summary of the method: as §1
# [11] = target: Gal(b1-3)Gal
# Summary of the method: as §1
# [12] = target: Gal(b1-3)GlcNAc(b1-2)Man
# Summary of the method: as §1
# [13] = target: Gal(b1-3)GlcNAc(b1-2)Man(a1-3)[Gal(b1-3)GlcNAc(b1-2)Man(a1-6)]Man(b1-4)GlcNAc(b1-4)[Fuc(a1-6)]GlcNAc
# Summary of the method: as §1
# [14] = target: Gal(b1-3)GlcNAc(b1-3)Gal(b1-3)GlcNAc
# Summary of the method: as §1
# [15] = target: Gal(b1-3)GlcNAc(b1-3)Gal(b1-4)GlcNAc(b1-6)[Gal(b1-3)GlcNAc(b1-3)]Gal(b1-4)Glc
# Summary of the method: as §1
# [16] = target: Gal(b1-3)[Fuc(a1-4)]GlcNAc(b1-2)Man
# Summary of the method: as §1
# [17] = target: Gal(b1-4)GlcNAc(b1-2)Man(a1-3)[GlcNAc(b1-2)Man(a1-6)]Man(b1-4)GlcNAc(b1-4)GlcNAc
# Summary of the method: as §1
# [18] = target: Gal(b1-4)GlcNAc(b1-2)Man(a1-3)[Man(a1-6)]Man(b1-4)GlcNAc(b1-4)GlcNAc
# Summary of the method: as §1
# [19] = target: Gal(b1-4)GlcNAc(b1-2)Man(a1-6)[GlcNAc(b1-2)Man(a1-3)]Man(b1-4)GlcNAc(b1-4)GlcNAc
# Summary of the method: as §1
# [20] = target: Gal(b1-4)GlcNAc(b1-3)Gal(b1-4)GlcNAc(b1-3)Gal(b1-4)GlcNAc(b1-3)Gal(b1-4)GlcNAc(b1-3)Gal(b1-4)GlcNAc(b1-2)Man(a1-3)[Gal(b1-4)GlcNAc(b1-3)Gal(b1-4)GlcNAc(b1-3)Gal(b1-4)GlcNAc(b1-3)Gal(b1-4)GlcNAc(b1-3)Gal(b1-4)GlcNAc(b1-2)Man(a1-6)]Man(b1-4)GlcNAc(b1-4)[Fuc(a1-6)]GlcNAc
# Summary of the method: as §1
# [21] = target: Gal(b1-4)GlcNAc(b1-3)Gal(b1-4)GlcNAc(b1-3)[Gal(b1-4)GlcNAc(b1-3)Gal(b1-4)GlcNAc(b1-6)]GalNAc
# Summary of the method: as §1
# [22] = target: Gal(b1-4)GlcNAc(b1-3)Gal(b1-4)[Fuc(a1-3)]GlcNAc(b1-3)Gal(b1-4)[Fuc(a1-3)]GlcNAc
# Summary of the method: as §1
# [23] = target: Gal(b1-4)GlcNAc(b1-6)Gal(b1-4)GlcNAc
# Summary of the method: as §1
# [24] = target: Gal(b1-4)GlcNAc(b1-6)GalNAc
# Summary of the method: as §1
# [25] = target: Gal6P(b1-4)GlcNAc
# Summary of the method: as §1
# [26] = target: GalNAc(b1-3)Gal(a1-6)Gal(b1-4)Glc
# Summary of the method: as §1
# [27] = target: GalNAc3S(b1-4)[Fuc(a1-3)]GlcNAc
# Summary of the method: as §1
# [28] = target: GalNAc4S6S(b1-4)GlcNAc
# Summary of the method: as §1
# [29] = target: GlcNAc(b1-2)[GlcNAc(b1-4)]Man(a1-3)[GlcNAc(b1-2)Man(a1-6)]Man(b1-4)GlcNAc(b1-4)GlcNAc
# Summary of the method: as §1
# [30] = target: GlcNAc(b1-3)Gal(b1-4)GlcNAc(b1-3)Gal(b1-4)GlcNAc(b1-3)Gal(b1-4)GlcNAc(b1-2)Man(a1-3)[GlcNAc(b1-3)Gal(b1-4)GlcNAc(b1-3)Gal(b1-4)GlcNAc(b1-3)Gal(b1-4)GlcNAc(b1-2)Man(a1-6)]Man(b1-4)GlcNAc(b1-4)GlcNAc
# Summary of the method: as §1
# [31] = target: GlcNAc(b1-3)GalNAc
# Summary of the method: as §1
# [32] = target: GlcNAc(b1-4)GlcNAc(b1-4)GlcNAc(b1-4)GlcNAc(b1-4)GlcNAc(b1-4)GlcNAc
# Summary of the method: as §1
# [33] = target: GlcNAc(b1-4)[GlcNAc(b1-6)]GalNAc
# Summary of the method: as §1
# [34] = target: Man(a1-3)[Man(a1-6)]Man(b1-4)GlcNAc(b1-4)GlcNAc
# Summary of the method: as §1
# [35] = target: Man(a1-6)Man
# Summary of the method: as §1
# [36] = target: Neu5Ac(a2-3)Gal(b1-3)GlcNAc6S
# Summary of the method: as §1
# [37] = target: Neu5Ac(a2-3)Gal(b1-3)[Fuc(a1-4)]GlcNAc(b1-3)Gal(b1-4)[Fuc(a1-3)]GlcNAc
# Summary of the method: as §1
# [38] = target: Neu5Ac(a2-3)Gal(b1-3)]Neu5Ac(a2-3)Gal(b1-4)]GlcNAc
# Summary of the method: as §1
# [39] = target: Neu5Ac(a2-3)Gal(b1-4)GlcNAc(b1-2)Man
# Summary of the method: as §1
# [40] = target: Neu5Ac(a2-3)Gal(b1-4)GlcNAc(b1-6)GalNAc
# Summary of the method: as §1
# [41] = target: Neu5Ac(a2-3)Gal(b1-4)GlcNAc(b1-6)[Gal(b1-3)]GalNAc
# Summary of the method: as §1
# [42] = target: Neu5Ac(a2-3)Gal(b1-4)GlcNAc6S
# Summary of the method: as §1
# [43] = target: Neu5Ac(a2-3)[Neu5Ac(a2-6)]GalNAc
# Summary of the method: as §1
# [44] = target: Neu5Ac(a2-6)Gal
# Summary of the method: as §1
# [45] = target: Neu5Ac(a2-6)Gal(b1-4)GlcNAc(b1-2)Man(a1-6)Man(b1-4)GlcNAc(b1-4)GlcNAc
# Summary of the method: as §1
# [46] = target: Neu5Ac(b2-6)GalNAc
# Summary of the method: as §1
binder,measurement,setting,value
B1,glycan array binding signal (z-score),[1],-0.261
same,glycan array binding signal (z-score),[2],-0.298
same,glycan array binding signal (z-score),[3],0.032
same,glycan array binding signal (z-score),[4],0.217
same,glycan array binding signal (z-score),[5],-0.245
same,glycan array binding signal (z-score),[6],11.5
same,glycan array binding signal (z-score),[7],6.21
same,glycan array binding signal (z-score),[8],-0.169
same,glycan array binding signal (z-score),[9],-0.206
same,glycan array binding signal (z-score),[10],2.94
same,glycan array binding signal (z-score),[11],-0.313
same,glycan array binding signal (z-score),[12],-0.032
same,glycan array binding signal (z-score),[13],-0.076
same,glycan array binding signal (z-score),[14],0.11
same,glycan array binding signal (z-score),[15],-0.125
same,glycan array binding signal (z-score),[16],1.83
same,glycan array binding signal (z-score),[17],-0.243
same,glycan array binding signal (z-score),[18],-0.294
same,glycan array binding signal (z-score),[19],-0.277
same,glycan array binding signal (z-score),[20],-0.258
same,glycan array binding signal (z-score),[21],0.207
same,glycan array binding signal (z-score),[22],-0.264
same,glycan array binding signal (z-score),[23],-0.272
same,glycan array binding signal (z-score),[24],2.79
same,glycan array binding signal (z-score),[25],-0.317
same,glycan array binding signal (z-score),[26],-0.348
same,glycan array binding signal (z-score),[27],4.72
same,glycan array binding signal (z-score),[28],-0.18
same,glycan array binding signal (z-score),[29],-0.289
same,glycan array binding signal (z-score),[30],3.41
same,glycan array binding signal (z-score),[31],-0.322
same,glycan array binding signal (z-score),[32],-0.156
same,glycan array binding signal (z-score),[33],5.97
same,glycan array binding signal (z-score),[34],-0.362
same,glycan array binding signal (z-score),[35],5.02
same,glycan array binding signal (z-score),[36],0.024
same,glycan array binding signal (z-score),[37],-0.294
same,glycan array binding signal (z-score),[38],-0.311
same,glycan array binding signal (z-score),[39],0.768
same,glycan array binding signal (z-score),[40],-0.254
same,glycan array binding signal (z-score),[41],-0.108
same,glycan array binding signal (z-score),[42],10.6
same,glycan array binding signal (z-score),[43],-0.269
same,glycan array binding signal (z-score),[44],3.19
same,glycan array binding signal (z-score),[45],-0.285
same,glycan array binding signal (z-score),[46],-0.242
